Screening results (PubChem)
CtBP-E1A inh – blocks the CtBP interaction with E1A | AlphaScreen GST-E1A/His-CtBP binding, 1536-well; stronger effect = lower value | activity change, % (concentration not given with the values) | hit rate 0.49% among 340,000 | AID 651724
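Protein mix (5X: 125 nM each GST-E1A, His-CtBP) was incubated with pinned compound 2 h at 37 deg C in dark, in 50 mM Tris pH 8.0 buffer with 300 mM NaCl. Glutathione donor and nickel acceptor beads followed; AlphaScreen signal read after 1 h.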
PKM2 activator – increases activity of human pyruvate kinase M2; P14618; Potency, µM (series often up to 57.5 µM), inactives show top-dose activation, actives largely listed as activators; AID 1631; hit rate 0.34% among 260,000; purified PKM2, Kinase-Glo ATP luminescence, activation; response scale: 0% is enzyme alone, no compound; active = well fitted activation curve with a large enough effect; inconclusive = small, poorly fitted or top-dose-only effect; inactive = no such curve, though single readings can be large or run the other way; note: potency is the fitted concentration of half-maximal effect; nearly all actives have a fitted effect of over 55% in size
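Purified hPK-M2 (>95%) run at intermediate activity with 0.1 mM ADP and 0.5 mM PEP in 50 mM imidazole pH 7.2, KCl, MgCl2; 1 h room temperature. ATP formed read by Kinase-Glo luminescence; normalized to uninhibited and no-enzyme controls.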
MBNL1-CUG inh – blocks human MBNL1 binding to CUG repeat RNA. TR-FRET MBNL1-His/biotin-(CUG)12 binding, 665/545 ratio. Potency, µM (highest dose often 57.5 µM), inactives show at the top dose activity change, negative = inhibition, usual class: inhibitors. hit rate 0.036% among 280,000. AID 2675; active = well fitted inhibition curve with a large enough effect in the signal ratio, with a control signal flat, not every such curve was filed as active; inconclusive = small, poorly fitted or top-dose-only effect, or effect the other way, or a change in a side signal; inactive = no such curve, though single readings can be large or run the other way; the % refers to the signal ratio; note: potency is the fitted concentration of half-maximal effect
Target sequence (Q9NR56 whole entry, looked up): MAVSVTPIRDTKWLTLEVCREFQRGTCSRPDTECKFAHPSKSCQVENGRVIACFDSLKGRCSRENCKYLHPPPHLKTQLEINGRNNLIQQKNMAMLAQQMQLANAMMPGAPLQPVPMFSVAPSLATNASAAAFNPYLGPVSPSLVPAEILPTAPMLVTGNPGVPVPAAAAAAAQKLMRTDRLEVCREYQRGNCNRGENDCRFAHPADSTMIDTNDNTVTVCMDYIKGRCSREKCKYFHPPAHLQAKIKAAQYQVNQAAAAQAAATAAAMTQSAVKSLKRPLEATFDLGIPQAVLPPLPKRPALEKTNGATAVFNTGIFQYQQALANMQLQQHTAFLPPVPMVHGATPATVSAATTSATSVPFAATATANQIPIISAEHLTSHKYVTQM
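Compounds (final 92 nM to 58 uM) are added to His-tagged MBNL1 and biotin-(CUG)12, then terbium anti-His antibody and streptavidin-XL665 (5 nM final). After 60 min at room temperature, the 665/545 nm ratio is read.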
Six1-Eya2 blk – blocks human Six1 binding to Eya2. Q15475+O00167. AlphaScreen GST-Six1/His-Eya2 binding, biochemical; stronger effect = lower value. activity change, % (concentration not given with the values). hit rate 0.56% among 360,000
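AlphaScreen with GST-Six1 and His-Eya2 (5X mix: 250 nM and 500 nM), glutathione donor and nickel acceptor beads; buffer 50 mM Tris pH 8.0, 300 mM NaCl, 1 mM TCEP; 1 h at 37 C in the dark.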
* hit, by the source's call; ! = not confirmed by another sample; [ ] = another dose, or the depositor's remark. A selection: hits, their analogues and other compounds. The true share with any hit is near 0.93%. Cut-off read from the data, not from the text of the source, unless noted: active = activity change below about -65%; inconclusive = mostly about -30% to -63%; inactive = weaker than that. % is set by controls: 0 for no effect and ±100 for the full control effect.

For CC(C)n1c(O)c(C2c3cc(Cl)ccc3Oc3[nH]c(=O)n(C(C)C)c(=O)c32)c(=O)[nH]c1=O (stereo not given) the results were CtBP-E1A inh 3, PKM2 activator 14µM* and Six1-Eya2 blk 10.
Screening COc1ccc(C/C(=N\OC(C)=O)c2ccc(OC)cc2)cc1 returned CtBP-E1A inh 25, PKM2 activator -39%, MBNL1-CUG inh -2% and Six1-Eya2 blk 13.
For O=C1N=NC2=C1c1c3ccccc3c(O)n1CC2 the results were CtBP-E1A inh -5, PKM2 activator -2%, MBNL1-CUG inh inconclusive and Six1-Eya2 blk -12.
`O=C(Nc1nn[nH]n1)c1cccc([N+](=O)[O-])c1` gave CtBP-E1A inh -9, PKM2 activator 0%, MBNL1-CUG inh inconclusive and Six1-Eya2 blk 4.
Screening O=C(NCc1ccccc1)C(=O)NCC1OCCN1S(=O)(=O)c1ccc([N+](=O)[O-])cc1 (stereo not given) returned PKM2 activator -4%, MBNL1-CUG inh inconclusive and Six1-Eya2 blk 0.
For O=C1Nc2ccccc2C2(CCN(CCc3ccc(C(F)(F)F)cc3)CC2)O1 the results were PKM2 activator -2%.
For COC(=O)[C@@]1(Cc2ccccc2)[C@H]2c3cc(C(=O)N(C)C)n(C)c3C[C@H]2CN1C(=O)c1ccccc1 the results were PKM2 activator 4%.
For NC(Cc1ccc(F)cc1)c1csc(Nc2ccccn2)n1 (stereo not given) the results were CtBP-E1A inh -91* and Six1-Eya2 blk -86*.
For CCN(CC)C(=O)c1c(C)[nH]c(=S)c(C#N)c1-c1ccco1 the results were CtBP-E1A inh 4, PKM2 activator -36%, MBNL1-CUG inh -2% and Six1-Eya2 blk 6.
Screening CC(=NNC(=S)N1CC2CCC(CC2)C1)c1nccs1 returned CtBP-E1A inh -97* and Six1-Eya2 blk -89*.
`Cc1ccc(S(=O)(=O)N2CCC(=O)N(CCOC(=O)Nc3cccc(Cl)c3)CC2)cc1` gave CtBP-E1A inh -7, PKM2 activator 2%, MBNL1-CUG inh 42% and Six1-Eya2 blk 6.
CCCn1cc(CN2CCCC(C(=O)c3cccc(OC)c3)C2)c(C)n1 (stereo not given) was read as CtBP-E1A inh 7, PKM2 activator 1%, MBNL1-CUG inh 2% and Six1-Eya2 blk -3.
For COc1ccc(N2C(=O)/C(=C/c3cccs3)C(=O)NC2=S)cc1 the results were CtBP-E1A inh -6, PKM2 activator 14µM*, MBNL1-CUG inh 2% and Six1-Eya2 blk -2.
`CN1C(=O)/C(=C/c2cccn2-c2ccc3ccccc3c2)C(=O)NC1=S` gave CtBP-E1A inh -21, PKM2 activator 10%, MBNL1-CUG inh 25% and Six1-Eya2 blk -79*.
For CCn1c(O)c(/C=N/NC(=O)c2ccccc2)c(=O)[nH]c1=S the results were CtBP-E1A inh -91*, PKM2 activator -6%, MBNL1-CUG inh 2% and Six1-Eya2 blk -93*.
For COc1cc(/C=N/NC(=O)c2cnccn2)cc(OC)c1OC the results were CtBP-E1A inh 1, PKM2 activator 4%, MBNL1-CUG inh inconclusive and Six1-Eya2 blk -10.
For NC(Cc1ccc(F)cc1)c1csc(Nc2cnccn2)n1 (stereo not given) the results were CtBP-E1A inh -83* and Six1-Eya2 blk -74*.
C=C(CC1(CNP(=O)(c2ccccc2)c2ccccc2)CC1)c1ccccc1 was read as PKM2 activator 6%.
For CN(C)[C@@H]1C(=O)C(C(N)=O)=C(O)[C@@]2(O)C(=O)C3=C(O)c4c(O)ccc(Cl)c4[C@@](C)(O)[C@H]3C[C@@H]12 the results were CtBP-E1A inh -11, PKM2 activator 2%, MBNL1-CUG inh inconclusive and Six1-Eya2 blk -7.
For Cc1c(N=Nc2c(O)[nH]c(=S)[nH]c2=O)c(=O)n(-c2ccccc2)n1C the results were CtBP-E1A inh -93*, PKM2 activator -16%, MBNL1-CUG inh inconclusive and Six1-Eya2 blk -84*.
For O=P(c1ccccc1)(c1ccccc1)N1CC2(CC2)CC(O)(c2ccccc2)C1 (stereo not given) the results were PKM2 activator -1%.
For CCN(CC)c1ccc(N=Cc2c(O)n(Cc3ccccc3)c(=O)[nH]c2=O)cc1 the results were CtBP-E1A inh 48, PKM2 activator 3%, MBNL1-CUG inh 2% and Six1-Eya2 blk -72*!.
`Nc1c(C(=O)NCc2ccco2)c2nc3ccccc3nc2n1Cc1ccccc1` gave PKM2 activator 2%, MBNL1-CUG inh 25%[11.5 µM] and Six1-Eya2 blk 4.
